ALOX15B inhib: inhibitors of human 15-lipoxygenase 2 (ALOX15B) | actives 0.56% (n = 110,000) | Potency, µM (top dose mostly 57.1 µM), actives largely listed as inhibitors | AID 881 | purified 15hLO-2, xylenol orange hydroperoxide absorbance; note: nearly all actives have a fitted effect of over 60% in size
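Screening format was qHTS against 50 nM purified 15hLO-2 in Hepes pH 7.5 with detergent. Activity follows hydroperoxide formation from 45 uM arachidonic acid, measured as 573:405 nm absorbance ratio of the ferric-xylenol orange complex.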
PNC inhibitor: inhibitors of perinucleolar compartment assembly; PC3M PTB-GFP, PNC prevalence imaging, 16 h; active compounds read low; actives 3.1% (n = 140,000); activity change (PNC), negative = inhibition, % at 10 µM;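 active = readout at or below -70, meaning at least 70% loss of cells showing the perinucleolar compartment, a nuclear body marking cancer cells; inconclusive = readout between -30 and a set limit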
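Compounds are pinned in duplicate onto adhered PC3M cells stably expressing GFP-tagged PTB and incubated 16 h at 37 C. Cells are then fixed, nuclei stained with Hoechst, and PNC-positive cells counted.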
IMPase Li inh: IMPase inhibition in cells with lithium potentiation; CHO-M1 cells, IP1 TR-FRET (IP-One), carbachol + lithium; actives 0.35% (n = 210,000); Potency, µM (top dose mostly 59.4 µM), hits mostly inhibitors;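 note: IP1 builds up when IMPase is blocked and the TR-FRET signal falls; nearly all actives have a fitted effect of over 50% in size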
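IP1 accumulation measured by competitive TR-FRET in lysed CHO-M1 cells after 30 min compound exposure at 37C, with a small lithium addition to potentiate weak responses. Hill-equation AC50 from ratio and donor-channel data.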
12-hLO inh: 12-hLO (ALOX12) enzyme inhibition; purified 12-hLO, xylenol orange hydroperoxide absorbance; actives 0.12% (n = 150,000); AID 1452; Potency, µM (titrated, usually from 57.1 µM), most hits filed as inhibitors; note: nearly all actives have a fitted effect of over 55% in size
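Xylenol orange chromogenic assay: hydroperoxide from 12hLO oxidises Fe(II), giving red-shifted Fe(III)-XO absorbance. Conditions: 150 nM enzyme, 40 uM arachidonic acid, 25 mM Hepes pH 7.0, 0.01% Triton X-100, 30 min, room temperature.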
IMPase cell inh: cell-permeable inhibitors of inositol monophosphatase (IMPase); 120,000 tested, under 10 active; CHO-M1 cells, IP1 accumulation, HTRF TR-FRET ratio; inhibition (IP1 accumulation), % at 46.1 µM; P97697; AID 901; active = well fitted curve in the direction sought with a large enough effect in the signal ratio, not every such curve was filed as active; inconclusive = small, poorly fitted or top-dose-only effect, or a change in a side signal; inactive = no such curve, though single readings can be large or run the other way; the % refers to the signal ratio;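 note: cells stimulated with carbachol in lithium chloride buffer; higher means more IMPase inhibition seen as more IP1 and lower FRET ratio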
Target sequence (P97697 whole entry, looked up): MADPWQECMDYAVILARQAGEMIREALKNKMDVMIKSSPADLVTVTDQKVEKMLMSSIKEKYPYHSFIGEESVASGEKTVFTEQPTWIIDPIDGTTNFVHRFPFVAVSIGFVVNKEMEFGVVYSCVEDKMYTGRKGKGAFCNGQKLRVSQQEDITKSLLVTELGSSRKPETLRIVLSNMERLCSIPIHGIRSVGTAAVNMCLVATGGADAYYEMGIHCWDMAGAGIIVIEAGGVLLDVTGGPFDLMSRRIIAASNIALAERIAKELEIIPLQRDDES
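Carbachol-driven Gq signalling in CHO-M1 cells (2000/well) generates IP1. Compounds that block IMPase raise IP1 and so reduce the FRET signal from Eu-anti-IP1 and d2-IP1 after a 10 min room-temperature lysis.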
Numbers stand for hits; i = inactive; ? = inconclusive; nt = not tested or not shown; ! = repeats disagree; [ ] = remark or other dose. Many of the other results were omitted from the sample, so hits are more common in it than they were. Unless noted, calls come from the whole dose curve; as a rule, active = well fitted curve in the direction sought with a large enough effect; inconclusive = small, poorly fitted or top-dose-only effect, or another doubt; inactive = no such curve, though single readings can be large; an effect the other way counts as inactive or inconclusive.

SMILES | ALOX15B inhib | PNC inhibitor | IMPase Li inh | 12-hLO inh | IMPase cell inh
CCOC(=O)N1CC=C2C(C#N)=C(N)C(C#N)(C#N)[C@H](c3cccs3)C2C1 (stereo not given in full) | nt | -100.0 | i | i | i
COc1ccccc1CN1CCCC2(CCN(C(=O)c3cnccn3)CC2)C1 | i | nt | i | i | nt
CCc1nnc2c(NCc3ccc(F)cc3)nc3ccccc3n12 | nt | nt | nt | nt | i
N=c1c2c(-c3ccccc3)c(-c3ccccc3)n(Cc3ccccc3)c2ncn1CCCn1ccnc1 | i | -98 | i | i | i
N#C[C@@H]1[C@@H]2C(=O)N(c3ccc4c(c3)OCCO4)C(=O)[C@@H]2C2c3ccccc3C=CN21 (stereo not given in full) | nt | -100 | i | i | i
COC(=O)[C@H]1O[C@@H](c2cc(OC)c(C)c(OC)c2OCc2ccccc2)[C@H](C)[C@H]2O[C@@]12C | nt | nt | i | nt | nt
O=C(NNS(=O)(=O)c1ccc([N+](=O)[O-])cc1)c1cnn(-c2ccccc2)c1-n1cccc1 | nt | -100 | i | i | i
Cc1ccc(-c2cc(C(=O)N3CCOCC3)c3ccccc3n2)cc1 | i[11.4 µM] | -98 | i | i | i[1.84 µM]
Cc1cc(NCc2ccccc2)n2ncnc2n1 | nt | nt | i | nt | nt
COC(=O)C(OC(=O)c1ccc(OC)cc1)C(=O)OC | nt | -100 | i | i | i
COc1ccc(C(CC(=O)O)NC(=O)c2sc3ccccc3c2Cl)cc1 (stereo not given) | nt | ? | 5.62µM | i | ?
S=C(NCc1ccco1)Nc1ccc(Cl)c(Cl)c1 | ? | i | i | 18µM | i
O=c1cc(O)n(-c2ccccc2)c(=S)[nH]1 | nt | -100 | i | i | i
COC(=O)C1CCN(C(=O)/C=C/c2ccccc2)CC1 | nt | -114 | i | i | nt
Cc1ccc2cc(C#N)c(SCC(=O)NCc3ccco3)nc2c1 | i | -82 | i | i | i
COc1ncc2nc(C)c(=O)n(-c3ccccc3)c2n1 | i | nt | i | nt | nt
CC(C)NC(=O)Cn1c(SCC(=O)N2CCCc3ccccc32)nc2ccccc21 | i | i | i | i | i
CC[C@H](c1ccc(O)cc1)[C@@H](CC)c1ccc(O)cc1 | 10µM | nt | i | i | i
CCOC(=O)c1c(-c2ccccc2)csc1NC(=O)C1CCCO1 (stereo not given) | i | ? | i | i | ?
CCOC(=O)CSC1=C(C#N)C(c2ccc(OC)cc2)C2=C(CC(C)(C)CC2=O)N1 (stereo not given) | i | i | 10µM | i | ?
COc1ccccc1N1CCN(C(=O)CCCn2c(=O)[nH]c3ccsc3c2=O)CC1 | i | i | i | i | i
CCCC(=O)Nc1nc(-c2ccc3c(c2)CCN3S(C)(=O)=O)cs1 | nt | i | i | i | i
CC(C)CNS(=O)(=O)c1ccc(OCC(=O)Nc2ccc(F)cc2F)cc1 | nt | -83 | i | i | i
COc1ccc(OC)c(-n2nnnc2SCC(=O)N2CCN(C(=O)c3ccco3)CC2)c1 | nt | nt | i | nt | nt
Cc1nc2cnc(N3CCOCC3)nc2n(CCC#N)c1=O | i | nt | i | i | nt
SMILES | ALOX15B inhib | PNC inhibitor | IMPase Li inh | 12-hLO inh | IMPase cell inh
CCOC(=O)c1[nH]c(C)c(C(=O)N2CCN(c3ccc(F)cc3)CC2)c1C | i | i | i | i | i
CN1CCN(C(=O)c2ccc(N3CCCC3=O)cc2)CC1 | i | i | i | i | i
CCc1nnc(NC(=O)CCN(c2cc(C)cc(C)c2)S(=O)(=O)c2ccc(Cl)cc2)s1 | nt | -94 | nt | i | i
CCOc1ccc2nc(NC(=O)C3CCCN(S(=O)(=O)c4cccc5nonc45)C3)sc2c1 (stereo not given) | i | i | i | i | i
Cc1n[nH]c(C)c1SCC(=O)Nc1ccc(F)cc1 | nt | -100 | i | i | i
Cn1c(C(=O)Nc2ccc3c(c2)OCO3)cc2c(=O)n(C)c3ccccc3c21 | i | ? | i | i | i
CCc1ccccc1-n1c(SCC(=O)NC)nnc1-c1cccnc1 | i | -122 | nt | i | i
CC1=C(C(=O)OC2CCCCCC2)C(c2c(F)cccc2Cl)CC(=O)N1 (stereo not given) | nt | nt | nt | nt | i
COC(=O)c1sc(NC(=O)c2ccco2)nc1C | i | i | 10µM | i | i
Cc1ccc(/C=N/n2c(=O)c(C(C)(C)C)nn3cnnc23)cc1 | nt | -94 | i | i | i
CCOc1cccc(-c2nnc3n2N=C(c2cc(OC)ccc2OC)CS3)c1 | nt | -99 | i | i | i
COc1ccc(/C=C(\C#N)c2nc3ccccc3n2C)c(OC)c1 | nt | nt | nt | nt | i
NS(=O)(=O)c1ccc(NC(=O)CN2CCCCC2)cc1 | i | -83 | i | i | i
COC(=O)c1nnn(CC(=O)NC(=O)Nc2cccc(C)c2C)c1C(=O)OC | nt | -113 | i | i | nt
CC(Sc1nnnn1-c1ccccc1)C(=O)Nc1ccccc1-c1ccccc1 (stereo not given) | nt | -134 | i | i | nt
CN(C)c1nc(OCCNC(=O)COc2ccccc2Cl)nc(N(C)C)n1 | nt | -84 | i | i | i
COc1cccc([C@@H]2Oc3ccc(Br)cc3C(=O)[C@H]2OC(=O)NS(=O)(=O)c2ccc(F)cc2)c1 | nt | nt | i | nt | nt
Cc1cc(NC(=O)CCCC(=O)Nc2ccc(F)cc2)no1 | i | i | i | i | i
CCCCc1ccc(C2C(C#N)=C(N)SC(N)=C2C#N)s1 | 12.6µM | i | i | ? | ?
CCCCCNC(=O)CCCCn1c(=O)[nH]c2cc(OCC)c(OCC)cc2c1=O | i | ? | i | i | i
Cc1[nH]n(-c2ccc(Cl)cc2)c(=O)c1C(=O)c1ccccc1 | nt | nt | i | nt | nt
CC(=O)OCCNc1cc(N2CCN(C)CC2)c2noc3c2c1C(=O)c1ccccc1-3 | nt | -93 | i | i | i
[O-]/[N+](=N\O)c1ccccc1 | i | nt | i | i | nt
N#CC1=C(N)C(C#N)(C#N)[C@H](c2ccncc2)[C@H]2CN(C(=O)OCc3ccccc3)CC=C12 | nt | -100.0 | i | i | i
CC(C)=CCn1cnc2c1C(NOCc1ccccc1)=NCN2 | nt | nt | i | nt | nt
SMILES | ALOX15B inhib | PNC inhibitor | IMPase Li inh | 12-hLO inh | IMPase cell inh
CCOC(=O)C1OC1C(=O)NC(CC(C)C)C(=O)NCCC(C)C (stereo not given) | nt | nt | i | nt | nt
CC1=c2c(oc3cc(O)c(Nc4c(C)cc(O)cc4O)c(C)c23)=CC(=O)C1=Nc1c(C)cc(O)cc1O | ? | nt | i | i[11.4 µM] | nt
COc1cccc([C@@H]2Oc3ccc(OC)cc3C(=O)[C@H]2OC(=O)NS(=O)(=O)c2ccc(C)cc2)c1 | nt | nt | i | nt | nt
O=C(CCn1c(=O)[nH]c2ccsc2c1=O)Nc1ccc(F)c(F)c1 | i | i | 10µM | i | i
CCCCOc1ccc(Cl)cc1CSc1n[nH]c(C)n1 | nt | i | i | i | i
CCOC(=O)c1c(C)n(C)c2ccc(OC)c(NC(=O)c3cccs3)c12 | i | ? | i | i | i
Nc1ccccc1-c1nc2ccccc2[nH]1 | i | -83 | i | i | i
N#Cc1cc(Oc2cccc3cccnc23)c(-n2nnc3ccccc32)cc1C#N | ? | i | nt | 10µM | i
O=C(Cn1ccc2ccccc2c1=O)NCCC(=O)NC1CCN(Cc2ccccc2)CC1 | i | -86 | i | i | i
Cc1cccc(NC(=O)CSc2nnc([C@@H]3CCCN3C(=O)OC(C)(C)C)o2)c1C | i | i | i | i | i
